Experiment [1] in a line: qHTS Screen of the MIPE 4.0 Collection Against Ewings Sarcoma (TC32) (AID 1259256). Also: nearly all actives have a fitted effect of over 45% in size. Also: potency is read from the fitted curve at half-maximal effect. The method, boiled down: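 Compound titrations go onto adherent log-phase cells 4 h after seeding, incubate 48 h at 37C, then CellTiter-Glo luminescence reports viability relative to DMSO and cell-free controls.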
On the technique in general: In qHTS, concentration-response curves come from the screen itself.

Experiment [2] in a line: P-glycoprotein substrates identified in KB-8-5-11 adenocarcinoma cell line, qHTS therapeutic library screen (AID 1346987). Also: nearly all actives have a fitted effect of over 65% in size. Also: potency is read from the fitted curve at half-maximal effect. The method, boiled down: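 P-gp-mediated resistance screen: KB-8-5-11 cells treated 72 h with compounds in dose-response. CellTiter-Glo viability.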
Experiment [3] is described as follows: NS1 protein of Zika virus - qHTS assay to identify small molecule inhibitors in human HEK 293 cells (AID 1347053). Also: series mostly up to about 46 µM; nearly all actives have a fitted effect of over 55% in size. In short, it runs like this:
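Inhibition of NS1 expression was scored in HEK 293 cells given compound 1 h ahead of MR766 virus (MOI = 0.5). Following 24 h at 37 C, two anti-NS1 antibodies generated a TR-FRET signal, scaled between uninfected and infected controls.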

Experiment [4] is described as follows: qHTS of pediatric cancer cell lines to identify multiple opportunities for drug repurposing: Primary screen for DAOY cells (AID 1347090). Also: nearly all actives have a fitted effect of over 55% in size. Also: potency is read from the fitted curve at half-maximal effect. In short, it runs like this:
(§1)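 Eight- or eleven-point concentration series, 48 h treatment at 37 degrees C in growth media; readout CellTiter-Glo luminescence. Potency and efficacy were taken from the concentration-response curves.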

Experiment [5] can be described thus: qHTS of pediatric cancer cell lines to identify multiple opportunities for drug repurposing: Primary screen for BT-37 cells (AID 1347094). Also: potency is read from the fitted curve at half-maximal effect. In short, it runs like this: (§2)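 Phenotypic viability qHTS, 48 h compound exposure, CellTiter-Glo luminescence read-out; multi-concentration dosing so that potency and efficacy derive directly from the primary screen's curves.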

Experiment [6] is described as follows: qHTS of pediatric cancer cell lines to identify multiple opportunities for drug repurposing: Primary screen for NB-EBc1 cells (AID 1347095). Also: potency is read from the fitted curve at half-maximal effect. In short, it runs like this: as §2
The nature of experiment [7]: qHTS of pediatric cancer cell lines to identify multiple opportunities for drug repurposing: Primary screen for U-2 OS cells (AID 1347096). Also: nearly all actives have a fitted effect of over 50% in size. The method, boiled down: (§3)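 Cells (500-1,000/well) in growth media were settled 5 h at 37 degrees C, then given compounds for 48 h. Viability was read as CellTiter-Glo luminescence. Primary runs used MIPE at 11 points (0.78 nM-46 µM) and NPC at 8 points (0.59 nM-46 µM); follow-ups used 11 points.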

The nature of experiment [8]: qHTS of pediatric cancer cell lines to identify multiple opportunities for drug repurposing: Primary screen for Saos-2 cells (AID 1347097). Also: nearly all actives have a fitted effect of over 40% in size. Also: potency is read from the fitted curve at half-maximal effect. In short, it runs like this:
as §2

The nature of experiment [9]: qHTS of pediatric cancer cell lines to identify multiple opportunities for drug repurposing: Primary screen for LAN-5 cells (AID 1347100). In short, it runs like this: as §3
A short description of experiment [10]: qHTS of pediatric cancer cell lines to identify multiple opportunities for drug repurposing: Primary screen for A673 cells (AID 1347092). Also: nearly all actives have a fitted effect of over 45% in size. Also: potency is read from the fitted curve at half-maximal effect. The method, boiled down: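 Luminescence from CellTiter-Glo, taken after 15 min at room temperature, served as the proxy for metabolically active cells following 48 h treatment. Both potency and efficacy were taken from curves fitted to the titration data.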

Experiment [11] can be described thus: qHTS of pediatric cancer cell lines to identify multiple opportunities for drug repurposing: Primary screen for SK-N-MC cells (AID 1347093). Also: potency is read from the fitted curve at half-maximal effect. The method, boiled down: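 Metabolically active cells were quantified by ATP-dependent luminescence (CellTiter-Glo, 15 min at room temperature) following 48 h treatment. Cells had been plated at 500-1,000 per well and settled for 5 h beforehand.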

The nature of experiment [12]: qHTS of pediatric cancer cell lines to identify multiple opportunities for drug repurposing: Primary screen for SK-N-SH cells (AID 1347098).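 Also: DMSO served as neutral control and bortezomib at 2.3 µM as positive control; nearly all actives have a fitted effect of over 65% in size.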 In short, it runs like this: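 Cells (500-1,000/well) rested 5 h, then received compounds for 48 h; metabolically active cells were measured by CellTiter-Glo luminescence. Final concentrations spanned up to 46 µM (MIPE, 11-point) or 0.59 nM-46 µM (NPC, 8-point) in primary screens, 11-point in follow-ups.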

Experiment [13] can be described thus: qHTS of pediatric cancer cell lines to identify multiple opportunities for drug repurposing: Primary screen for NB1643 cells (AID 1347099). Also: nearly all actives have a fitted effect of over 50% in size. Also: potency is read from the fitted curve at half-maximal effect. The method, boiled down:
as §2

A short description of experiment [14]: qHTS of pediatric cancer cell lines to identify multiple opportunities for drug repurposing: Primary screen for TC32 cells (AID 1347089). Also: nearly all actives have a fitted effect of over 60% in size. The method, boiled down:
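qHTS, TC32, 48 h drug treatment, CellTiter-Glo luminescence as a proxy for metabolically active cells; primary top concentration 46 µM (MIPE 11-pt, NPC 8-pt); confirmatory 11-pt.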

Experiment [15] is described as follows: qHTS of pediatric cancer cell lines to identify multiple opportunities for drug repurposing: Primary screen for SJ-GBM2 cells (AID 1347091). Also: potency is read from the fitted curve at half-maximal effect. In short, it runs like this:
as §1

Records with an inconclusive call do not appear. Active and inactive are the calls of the source. Calls follow the shape of the dose curve; as a rule, active = well fitted curve in the direction sought with a large enough effect; inconclusive = small, poorly fitted or top-dose-only effect, or another doubt; inactive = no such curve, though single readings can be large; an effect the other way counts as inactive or inconclusive. Positions of bridges follow the written chain, without caps; N, C: chain ends. Non-standard residues stand in square brackets, D forms with d. Residues, ends and D or L forms follow the SMILES beside them. ξ: configuration not given here. *: point of attachment. Octanoyl(6-Me) = CCC(C)CCCCC(=O)*; ξThr(3R) = C[C@@H](O)C(N)C(=O)O; dDab = NCC[C@@H](N)C(=O)O; Dab = NCC[C@H](N)C(=O)O

Regarding `CC(C)(O)CC[C@@H](O)[C@](C)(O)[C@H]1CC[C@@]2(O)C3=CC(=O)[C@@H]4C[C@@H](O)[C@@H](O)C[C@]4(C)[C@@H]3CC[C@]12C`, the Potency result in experiment [1], in experiment [2], in experiment [3], in experiment [4], in [5] and in experiment [6] was “inactive” each time. The Potency result in [7], in experiment [8] and in experiment [9] was “inactive” in each case.

Turning to `CCC(C)CCCCC(=O)N[C@@H](CCN)C(=O)NC(C(=O)N[C@H](CCN)C(=O)N[C@@H]1CCNC(=O)C([C@@H](C)O)NC(=O)[C@@H](CCN)NC(=O)[C@@H](CCN)NC(=O)[C@@H](CC(C)C)NC(=O)[C@H](Cc2ccccc2)NC(=O)[C@H](CCN)NC1=O)[C@@H](C)O` (stereo partly drawn) ({Octanoyl(6-Me)}-[Dab][ξThr(3R)][dDab][dDab][Dab]F[dL][dDab][dDab][ξThr(3R)]; lactam 4-C), the Potency result in experiment [1], in experiment [2], in experiment [3], in experiment [4], in experiment [10] and in experiment [11] was “inactive” in each case. In addition, the Potency result in experiment [5], in [7], in experiment [8], in [12], in [13] and in experiment [9] was “inactive” throughout.

Regarding `COc1ccc(CCC(=O)c2c(O)cc(O[C@@H]3O[C@H](CO)[C@@H](O)[C@H](O)[C@@H]3O[C@@H]3O[C@@H](C)[C@H](O)[C@@H](O)[C@@H]3O)cc2O)cc1O`, the Potency was 9.35 µM (active) in experiment [1], 9.35 µM (active) in experiment [10], 3.32 µM (active) in experiment [11] and 13.2 µM (active) in [13]. The Potency entry in experiment [2], in experiment [3], in [14], in experiment [5], in experiment [6] and in experiment [7] was “inactive” throughout. Further, the Potency entry in experiment [8] and in [9] was “inactive” each time.

`OC[C@H]1OC(O)C[C@@H](O)[C@H]1O` (stereo not given in full): the Potency result in experiment [1], in experiment [2], in [3], in experiment [4], in experiment [15] and in experiment [10] was “inactive” each time. The Potency result in [11], in experiment [5], in [6], in experiment [7], in experiment [8] and in experiment [12] was “inactive” each time. For the same compound, the Potency result in [13] and in [9] was “inactive” throughout.

Regarding `CC(C)c1cc(C(C)C)c(CC(=O)NS(=O)(=O)Oc2c(C(C)C)cccc2C(C)C)c(C(C)C)c1`, the Potency result in experiment [1], in experiment [3], in [14], in experiment [7] and in experiment [12] was “inactive” throughout. Moreover, the Potency in experiment [2] was 7.31 µM (active); in [15] it was 11.8 µM (active); in [5], 24.3 µM (active); in experiment [6], 14.8 µM (active); in [8], 18.7 µM (active); in experiment [13], 16.6 µM (active).

With `COC(=O)C1C2CC3c4[nH]c5cc(OC)ccc5c4CCN3CC2CC(OC(=O)c2cc(OC)c(OC)c(OC)c2)C1OC` (stereo not given), the values for the Potency in [1], in experiment [11] and in [8] were 2.35 µM (active), 3.72 µM (active) and 18.7 µM (active), respectively. Moreover, the Potency result in experiment [2], in [3], in experiment [14] and in experiment [9] was “inactive” throughout.

Turning to `C=C1CCC2[C@](C)(CO)C(O)CC[C@]2(C)C1CC=C1C(=O)OCC1O` (stereo not given in full), the Potency result in experiment [1], in experiment [2], in experiment [3], in [14], in [10] and in experiment [11] was “inactive” throughout. Further, the Potency entry in [5], in experiment [6], in [7], in experiment [12], in [13] and in experiment [9] was “inactive” in each case.

Consider `C[C@H]1COc2c(N3CCN(C)CC3)c(F)cc3c(=O)c(C(=O)O)cn1c23`, for which the Potency result in [1], in experiment [2], in experiment [3], in [4], in experiment [10] and in experiment [11] was “inactive” each time. The Potency result in experiment [5], in experiment [6], in experiment [7], in experiment [8], in experiment [12] and in experiment [13] was “inactive” throughout. In addition, the Potency result in experiment [9] was “inactive”.

In the case of `Cc1ccc(-n2[nH]c(C)c(N=Nc3cccc(-c4cccc(C(=O)O)c4)c3O)c2=O)cc1C`, the Potency in [1] was 6.62 µM (active); in experiment [4], 18.7 µM (active); in experiment [10], 13.3 µM (active); in experiment [11], 14.8 µM (active); in experiment [5], 19.5 µM (active); in experiment [6], 6.62 µM (active). Also, the Potency in [8] was 13.3 µM (active). Moreover, the Potency result in experiment [2] and in [3] was “inactive” throughout.

With `CC(=O)O[C@H]1C[C@@H]2CC[C@H]3[C@H]4C[C@H]([N+]5(C)CCCCC5)[C@@H](OC(C)=O)[C@@]4(C)CC[C@@H]3[C@@]2(C)C[C@H]1N1CCCCC1`, the Potency in experiment [1] was 7.43 µM (active). Moreover, the Potency entry in experiment [2], in [3], in experiment [14], in [15], in experiment [5] and in experiment [6] was “inactive” each time. Moreover, the Potency entry in experiment [7], in experiment [8], in experiment [12], in experiment [13] and in experiment [9] was “inactive” each time.

Turning to `CC(C)OC(=O)[C@H](C)N[P@](=O)(OC[C@H]1O[C@@H](n2ccc(=O)[nH]c2=O)[C@](C)(F)[C@H]1O)Oc1ccccc1`, the Potency entry in [1], in experiment [2], in experiment [3], in [4], in experiment [15] and in experiment [10] was “inactive” each time. Further, the Potency result in experiment [11], in experiment [5], in experiment [6], in [7], in experiment [12] and in experiment [13] was “inactive” throughout. Besides, in [9], the Potency result is “inactive”.

In the case of `CC(Oc1ccc(O)cc1)(P(=O)(O)O)P(=O)(O)O`, the Potency result in experiment [1], in [2], in experiment [3], in experiment [4], in experiment [15] and in experiment [10] was “inactive” throughout. The Potency entry in [5], in experiment [6], in [7], in experiment [8], in experiment [12] and in [13] was “inactive” in each case. The Potency result in experiment [9] is “inactive”.

`CC(=O)OC[C@@H]1O[C@@H](n2ccc(=O)[nH]c2=O)[C@H](OC(C)=O)[C@H]1OC(C)=O`: the Potency result in [1], in [2], in experiment [3], in experiment [4], in experiment [11] and in [5] was “inactive” each time. For the same compound, the Potency entry in experiment [6] and in experiment [7] was “inactive” throughout.

For the origin of these results see PubChem BioAssay (NCATS).
